Hits are enriched below; roughly 6.7% of the tested compounds scored in any of these assays.
Anthrax LF prot = anthrax lethal factor protease inhibition | multiplex microsphere protease cleavage assay, LF | inhibition, % at 10 µM | hit rate 0.12% among 360,000; further: plate controls were buffer without enzyme for full effect and enzyme alone for no effect
Target sequence (P15917 whole entry, looked up): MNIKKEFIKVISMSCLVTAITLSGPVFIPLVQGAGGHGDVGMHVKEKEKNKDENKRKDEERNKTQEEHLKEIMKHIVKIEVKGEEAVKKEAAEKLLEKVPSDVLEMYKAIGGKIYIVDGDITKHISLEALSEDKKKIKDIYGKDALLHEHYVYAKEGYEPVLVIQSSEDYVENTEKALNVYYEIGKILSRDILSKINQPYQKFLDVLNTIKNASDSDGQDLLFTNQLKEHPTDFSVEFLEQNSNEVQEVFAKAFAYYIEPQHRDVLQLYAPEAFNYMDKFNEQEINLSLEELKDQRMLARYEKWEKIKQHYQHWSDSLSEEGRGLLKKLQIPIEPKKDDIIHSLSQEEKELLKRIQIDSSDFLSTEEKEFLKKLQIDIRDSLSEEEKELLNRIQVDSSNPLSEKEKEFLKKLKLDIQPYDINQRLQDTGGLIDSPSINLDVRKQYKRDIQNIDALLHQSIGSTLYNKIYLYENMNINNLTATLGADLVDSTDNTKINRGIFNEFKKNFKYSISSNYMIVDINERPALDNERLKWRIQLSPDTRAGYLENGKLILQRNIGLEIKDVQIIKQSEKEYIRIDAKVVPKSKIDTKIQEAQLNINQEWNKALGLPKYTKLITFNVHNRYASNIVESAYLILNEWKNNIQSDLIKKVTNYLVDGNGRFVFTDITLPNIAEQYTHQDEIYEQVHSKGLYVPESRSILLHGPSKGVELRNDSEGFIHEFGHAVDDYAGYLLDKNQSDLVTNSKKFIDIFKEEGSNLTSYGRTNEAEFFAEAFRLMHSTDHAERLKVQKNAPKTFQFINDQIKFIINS
Bead autofluor = compound fluorescence in toxin protease inhibitor counterscreen. compound autofluorescence counterscreen, microsphere flow cytometry; hits give high values. hit rate 3.1% among 360,000. fluorescence intensity (concentration not given with the values). AID 624483; in the data active means fluorescence intensity above about 16000; inconclusive means no clear call, values can overlap the other calls
BoNT A protease = BoNT A light chain protease inhibition; inhibition, % at 10 µM; hit rate 0.17% among 360,000; AID 588499; multiplex microsphere protease substrate cleavage, flow cytometry; further: plate controls were buffer without enzyme for full effect and enzyme alone for no effect
GDH-TPI counter = inhibits GDH-TPI coupling enzymes, artifact for Mtb FBA screen; hit rate 1.2% among 360,000; GDH-TPI coupled enzyme counterscreen, NADH absorbance; inhibition, % at 4.8 µM; in the data active means inhibition above about 30%;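 further: 0% = DMSO wells and 100% = wells lacking the enzyme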
BoNT F protease = inhibitors of Botulinum neurotoxin F light chain protease; Multiplex microsphere protease cleavage assay, flow cytometry; hit rate 0.22% among 360,000; inhibition, % at 10 µM; in the data active means inhibition above about 35%, passing the limit was not always enough; inconclusive means no clear call, values can overlap the other calls; further: plate controls were buffer without enzyme for full effect and enzyme alone for no effect
FBA Mtb inh = Mtb fructose-bisphosphate aldolase inhibition. hit rate 2.3% among 360,000. P9WQA3. purified M. tuberculosis FBA, fluorescence read-out. inhibition, % at 1 µM; in the data active means inhibition above about 27%;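 further: 0% = vehicle and 100% = reference inhibitor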
* hit, by the source's call; ? = inconclusive; . = not tested or not shown; + = active, no number. Unless noted, no stated cut-off is given here; in the data, active means inhibition above about 30%; inconclusive means no clear call, values can overlap the other calls; inactive means below that.

SMILES | Anthrax LF prot | Bead autofluor | BoNT A protease | GDH-TPI counter | BoNT F protease | FBA Mtb inh
Cc1ccc2[nH]cc(C(=O)CN3CCN(c4ccccc4F)CC3)c2c1 | -3 | 19645* | -1 | -1 | -1 | -3
Cc1ccc(-n2ncc(C(=O)NCc3ccc4c(c3)OCO4)c2NC(=O)c2ccco2)cc1C | -4 | 21894* | ? | -1 | 2 | 0
Cc1ccc(N(CC(O)CN2C(=O)NC(C)(C)C2=O)S(=O)(=O)c2ccc(C)cc2)cc1 (stereo not drawn) | -3 | 4407 | 1 | -9 | -6 | 0
O=C(O)/C=C/C(=O)c1ccc2c(c1)CCc1ccccc1-2 | 0 | 3741 | 0 | 32* | 3 | 5
CCOC(=O)C1CCCCN1Cc1cc(Cl)ccc1O (stereo not drawn) | -2 | 11001 | 0 | 6 | -6 | 2
Cc1ccsc1/C=C1\SC(=S)N(CC2CCCO2)C1=O (stereo not drawn) | 32* | 4396 | 35* | 6 | 7 | -9
O=C(N/N=C/c1ccc2ncccc2c1)c1cc(-c2cccs2)nc2ccccc12 | 3 | 4641 | 0 | 39* | -8 | 14
CCCCNS(=O)(=O)c1ccc(OC)c2ncccc12 | 0 | 19492* | ? | 1 | 2 | 16
O=C(Nc1nccs1)c1cn2ccccc2n1 | -4 | 5249 | 0 | 0 | 0 | 4
COc1ccc(-c2cn3ccccc3n2)cc1 | -4 | 4272 | -1 | 12 | 1 | 114*
COC(=O)C(NC(=O)C(NC(=O)c1ccccc1)C(C)C)C(C)C (stereo not drawn) | 1 | 22539* | 1 | -10 | 2 | -3
CC1CCCN(C/C=C/c2ccccc2[N+](=O)[O-])C1 (stereo not drawn) | -4 | 20230* | 1 | 6 | 0 | -1
O=C(c1ccccc1)N1CCC(c2nc(-c3ccc(S(=O)(=O)NCC4CCCO4)cc3)no2)CC1 (stereo not drawn) | -1 | ? | -1 | 2 | 1 | 4
CSc1ccc(-c2cc3c(c4c2ccn4C)C2CCC3C2)cc1 (stereo not drawn) | 1 | 6020 | 1 | . | -17 | 21
CC1CCCN(C(=O)CSCC(=O)Nc2nc(-c3cccs3)cs2)C1 (stereo not drawn) | -7 | 6179 | 0 | 3 | -11 | 1
CC1=CC(C)(C)N2C(=O)C3(C(C#N)=C(N)Oc4cc(O)ccc43)c3c(C)c(C)cc1c32 (stereo not drawn) | -2 | 23874* | -2 | 4 | -2 | 0
c1ccc2c(c1)NC1(CCCC1)n1c-2nc2ccccc21 | -2 | 12538 | 0 | 11 | 6 | +
CCN1C(=O)c2cccc3c(S(=O)(=O)N4CCCC4C(=O)O)ccc1c23 (stereo not drawn) | -10 | 4080 | -1 | 15 | -2 | 7
CCN(CC)S(=O)(=O)c1cccc(C(=O)NC2CCCCC2)c1 | 1 | 21448* | ? | -4 | -1 | 1
Cc1cc(C)nc(/N=C(\N)C2=C(O)CC(C)(C)CC2=O)n1 | -2 | 21038* | 0 | -5 | -4 | -1
O=c1c2c(nc3n1CCCCC3)-c1ccccc1CC21CCCCC1 | -3 | 8504 | 1 | 6 | 5 | 1
O=C(NCCNc1ccc(Cl)cc1[N+](=O)[O-])c1ccccc1F | -8 | 4266 | -3 | -6 | ? | -5
O=C(CCN1C(=O)S/C(=C\c2ccc(Cl)cc2)C1=O)Nc1ccc(C(=O)O)cc1 | 0 | 5768 | 3 | -1 | 5 | -2
Cc1ccc(S(=O)(=O)N2CCN(C(=O)COC(=O)COc3ccccc3)CC2)cc1 | -1 | 20093* | 0 | 5 | 2 | -2
Cc1ccc(N(CC(=O)Nc2ccc(-c3nc4ccc(C)cc4s3)cc2)S(C)(=O)=O)cc1 | -2 | 4852 | 1 | 38* | -6 | 18
SMILES | Anthrax LF prot | Bead autofluor | BoNT A protease | GDH-TPI counter | BoNT F protease | FBA Mtb inh
CCn1c(SCC(=O)Nc2cc(C)on2)nnc1-c1ccc(S(=O)(=O)N2CCN(C)CC2)cc1 | 0 | 24027* | 0 | -10 | 1 | 8
O=C(CN(Cc1ccco1)C(=O)c1ccc(F)cc1F)Nc1ccccc1C(F)(F)F | -5 | 6714 | 2 | 0 | 4 | 5
O=C1NC(=O)C(Nc2cccc3ccccc23)S1 (stereo not drawn) | 2 | 2758 | 0 | 36* | 4 | 7
COC(=O)c1ccc(NC(=O)CN(C)S(=O)(=O)c2ccc(OC)c(C)c2)cc1 | -4 | 24716* | -4 | -4 | -8 | -2
Cc1c(C)c2ccc(O)c(CN3CCN(C)CC3)c2oc1=O | 10 | 3905 | 1 | 14 | ? | +
CC(=O)Nc1ccc(NC(=O)C2CCN(S(=O)(=O)c3ccc4c(c3)OCCO4)CC2)cc1 | -5 | 3767 | 0 | -2 | -2 | 4
COc1ccc(-c2noc(C3CCCN(C(=O)c4ccccc4OC)C3)n2)cc1OC (stereo not drawn) | -1 | 16635* | ? | 12 | 0 | 0
CCOc1cc(C(=O)NCc2ccc3c(c2)OCO3)cc(OCC)c1OCC | . | . | . | 9 | . | 1
COc1ccccc1-n1c(SC)nc2c(sc(=S)n2-c2ccccc2)c1=O | -18 | 3225 | -2 | 5 | -16 | 0
CCN1c2ccccc2NC2N=C(OC)C(c3ccccc3)C21 (stereo not drawn) | 0 | 25940* | ? | 6 | -11 | -1
COc1cc(/C=N/NC(=O)CNC(=O)c2ccncc2)ccc1O | 10 | 6785 | -1 | 13 | -5 | -1
Cc1ccc(NC(=O)/C(=C\c2ccc([N+](=O)[O-])cc2)NC(=O)c2ccccc2)cc1 | 1 | 4011 | 0 | 20 | 0 | -4
CC(C)CN(C(=O)CSc1nncs1)c1c(N)n(CC(C)C)c(=O)[nH]c1=O | 2 | ? | 0 | -3 | -1 | 2
CCOc1ccc(N(CCC#N)S(=O)(=O)c2ccc(OC)cc2)cc1 | -11 | 20566* | 7 | 0 | 5 | -2
O=C(O)c1ccc(N=c2oc3cc(O)ccc3cc2C(=O)NCc2ccccc2)cc1 | -8 | 3625 | -1 | 13 | -7 | +
CCc1cc[n+](/C(C(=S)Nc2cccc(C)c2)=C(/[O-])c2ccc(C)c([N+](=O)[O-])c2)cc1 | 9 | 3019 | 32* | 19 | -22 | -3
Cc1cc(OCC(=O)NCc2ccccn2)c2c(C)c(C)c(=O)oc2c1 | -3 | 4645 | -1 | 22 | 3 | 120*
COc1ccc2c(c1)c(C(=O)CN1CCCCC1)c(C)n2C | -6 | 4028 | 3 | -7 | ? | -2
O=C(NCc1cccs1)c1nc2c(nnn2Cc2ccc(F)cc2)c(=O)[nH]1 | -2 | 16259* | 0 | -7 | 0 | 3
CCOC(=O)N1CCN(C(=S)NCCOC)CC1 | -3 | 18608* | 4 | -10 | 6 | -1
CC(Sc1nnc(-c2ccccc2F)n1C)C(=O)Nc1ccc(N2CCOCC2)cc1 (stereo not drawn) | -5 | 3888 | 0 | . | 0 | .
Cc1ccc2[nH]c3c(=O)n(CCN4CCOCC4)cnc3c2c1 | 1 | 3002 | -1 | 1 | -6 | 14
O=C1c2ccccc2C(=O)N1Cc1nc(-c2ccccc2)no1 | -1 | 21600* | -4 | -1 | -5 | -1
Cc1cc(Cl)ccc1OCC(=O)NCCCN1CCOCC1 | -5 | ? | -1 | -1 | 18 | 1
COCCNc1cc(C)c(C#N)c2nc3ccccc3n12 | -4 | 4542 | 1 | 10 | 7 | 193*
CCCOC(=O)CSc1nc(N2CCOCC2)c2c(c1C#N)CC(C)(C)OC2 | 12 | 3143 | 1 | 9 | -6 | 2

From PubChem
